From publication PMC4336329 (PLoS ONE, 2015)
Screen size: about 310,000 compounds; about 14,000 (4.5%) showed an effect of 50% or more. The effect is printed as a negative number. For the sample, strong results were picked, then their nearest neighbours and some compounds at random.

Biological target: human ether-à-go-go-related gene (hERG) potassium channel (human, UniProt Q12809)
Test: primary screen, population patch clamp on CHO cells stably expressing hERG; higher = less effect of the substance
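Further: peak tail current of the secondary pulse compared with the same well before compound.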

Sequence of human ether-à-go-go-related gene (hERG) potassium channel (Q12809 whole entry, looked up): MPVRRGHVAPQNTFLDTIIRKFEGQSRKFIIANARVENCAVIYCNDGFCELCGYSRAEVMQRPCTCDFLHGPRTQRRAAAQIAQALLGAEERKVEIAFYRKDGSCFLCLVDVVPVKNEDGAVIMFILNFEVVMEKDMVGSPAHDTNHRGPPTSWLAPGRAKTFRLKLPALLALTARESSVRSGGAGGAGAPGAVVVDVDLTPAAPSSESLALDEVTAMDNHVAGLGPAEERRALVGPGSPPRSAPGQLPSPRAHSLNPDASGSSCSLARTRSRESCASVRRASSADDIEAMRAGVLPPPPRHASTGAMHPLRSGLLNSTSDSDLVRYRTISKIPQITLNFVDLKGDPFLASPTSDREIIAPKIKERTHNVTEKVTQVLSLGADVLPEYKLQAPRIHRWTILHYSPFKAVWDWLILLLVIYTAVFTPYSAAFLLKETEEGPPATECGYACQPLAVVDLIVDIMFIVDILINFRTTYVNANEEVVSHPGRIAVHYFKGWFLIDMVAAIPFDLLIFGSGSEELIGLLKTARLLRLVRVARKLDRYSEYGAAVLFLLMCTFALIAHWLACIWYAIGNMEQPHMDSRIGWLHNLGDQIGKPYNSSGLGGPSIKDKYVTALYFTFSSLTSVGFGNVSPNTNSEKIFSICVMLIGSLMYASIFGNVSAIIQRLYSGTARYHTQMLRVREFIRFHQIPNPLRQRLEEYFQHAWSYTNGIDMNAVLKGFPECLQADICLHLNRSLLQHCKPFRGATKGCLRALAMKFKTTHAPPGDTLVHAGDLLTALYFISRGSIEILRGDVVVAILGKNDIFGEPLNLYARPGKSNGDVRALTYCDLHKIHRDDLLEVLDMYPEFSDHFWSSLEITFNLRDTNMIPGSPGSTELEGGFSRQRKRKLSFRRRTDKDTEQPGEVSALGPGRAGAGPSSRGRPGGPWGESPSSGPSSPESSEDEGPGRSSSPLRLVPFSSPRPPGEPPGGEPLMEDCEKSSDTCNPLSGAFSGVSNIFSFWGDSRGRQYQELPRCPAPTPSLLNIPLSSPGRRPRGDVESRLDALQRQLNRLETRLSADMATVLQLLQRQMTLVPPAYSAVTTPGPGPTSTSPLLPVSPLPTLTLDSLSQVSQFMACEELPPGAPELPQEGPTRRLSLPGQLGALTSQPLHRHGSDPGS

| SMILES | hERG current change (%, negative = inhibition) at 10uM [%] |
| --- | --- |
| O=C(Nc1cccnc1)c1ccc(Cl)c(Cl)c1 | 10.3 |
| COCCNC(=O)c1ccc(C)c(NC(=O)C2=C(C)OCCS2)c1 | 21.1 |
| Cl.O=C(Nc1nnc(CCN2CCCCC2)s1)c1ccccc1 | 4.58 |
| Cc1ccc(-n2c(-c3ccc(Cl)cc3)c[n+]3c2CCC3)cc1.[Br-] | -62.4 |
| CC(=O)Nc1nc(C)c(Oc2ccc(C)cc2)c(=O)[nH]1 | -1.03 |
| Cc1noc(C)c1COc1ccccc1C(=O)NCCc1ccc(Cl)cc1 | -20.8 |
| CC1=NN(c2ccc(Cl)cc2)C(=O)C1 | 3.77 |
| CCc1nc(C#N)c(N2CCOCC2)o1 | 2.54 |
| CCC(/C=C1\Sc2ccc(OC)cc2N1CC)=C\c1sc2ccc(OC)cc2[n+]1CCCS(=O)(=O)[O-] | 15 |
| C[Se]C[C@@H](N)C(=O)O.Cl | 12.3 |
| CNC(=O)NC(=O)C(C)N1CCN(C/C=C/c2ccccc2)CC1 (stereo not shown) | -63 |
| COc1ccc(C2CC(c3ccccc3)Nc3nc(NC(=O)c4cccs4)nn32)cc1 (stereo not shown) | -52 |
| OCCCNC(=S)Nc1ccc(Oc2ccccc2)cc1 | 1.06 |
| CC(C)CNC(=O)c1ccccc1NC(=O)CCSc1ccccc1 | -17.6 |
| CCc1cc[n+](C2=C([O-])c3ccccc3C(=O)/C2=N\S(=O)(=O)c2cccs2)cc1 | -11.6 |
| CNC(=O)Oc1ccc2c(c1)C(=O)c1ccccc1CO2 | 6.76 |
| Cc1cc(NC(=O)c2ccc([N+](=O)[O-])cc2)n(CCC#N)n1 | 11 |
| O=C(CCS(=O)(=O)c1cccc2nsnc12)N1CCN(c2ccccc2F)CC1 | -30.3 |
| Nc1ccc(C(=O)NC23CC4CC(CC(C4)C2)C3)cc1 | 16.3 |
| Cc1ccc(N/C(N)=N/c2nc(CSc3nnc(C)s3)cc(=O)[nH]2)c(C)c1 | -8.86 |
| COc1ccc(OC)c(CN2CCN(C(=O)CNC(=O)c3ccc(C(C)(C)C)cc3)CC2)c1 | -53.9 |
| CC(OC(=O)c1cccc(S(=O)(=O)N2CCOCC2)c1)C(=O)NC1CCCCC1C (stereo not shown) | 5.52 |
| CC(=O)Nc1nc(S(=O)(=O)c2ccc(C)cc2)c(Cl)s1 | -8.1 |
| O=C(Nc1cc(-c2nc3ncccc3o2)ccc1Cl)c1ccc2c(c1)OCO2 | 10.2 |
| Cc1ccc(CNC(=O)C2CC=CCC2C(=O)O)cc1 (stereo not shown) | 16.3 |
